Assay results: PubChem BioAssay AID1159580 (chemical genetic matrix, 2015)
Where “and” joins values, the source holds several entries; their conditions need not be identical. Identical values can stand only once. Out of some 5,500 compounds screened, about 2,000 (36%) were called active. Inconclusive results (about 18%) are left out. No stated cut-off is given here; in the data, active means normalized growth mostly below about 0.91 (no sharp cut-off); inconclusive means no clear call, values can overlap the other calls; inactive means mostly above about 0.92. This is one part of the list.

Experiment: chemical genetic growth profiling, strain panel (AID 1159580);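 further: tested at 20 µM; growth read once vehicle control cultures reached saturation at 30 °C; 1 = growth at the plate median or of vehicle wells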
Conditions: S. cerevisiae deletion strains, growth OD

Measured: normalized growth

NCCc1cnc[nH]1
inactive: locus YAL021C, strain ccr4, stronger effect = lower value 1.01 | locus YAL026C, strain drs2, stronger effect = lower value 1.01 | locus YAL030W, strain snc1, stronger effect = lower value 1.01 | locus YAL040C, strain CLN3, stronger effect = lower value 0.978 | locus YBL061C, strain skt5, stronger effect = lower value 1.02 | locus YBR009C, strain hhf1, stronger effect = lower value 1 | locus YBR021W, strain FUR4, stronger effect = lower value 1 | locus YBR023C, strain chs3, stronger effect = lower value 1.02 | locus YBR171W, strain sec66, stronger effect = lower value 1.03 | locus YBR229C, strain ROT2, stronger effect = lower value 1.01 | locus YBR231C, strain swc5, stronger effect = lower value 0.976 | locus YBR279W, strain paf1, stronger effect = lower value 1.02 | locus YCL011C, strain gbp2, stronger effect = lower value 1.03 | locus YCL016C, strain dcc1, stronger effect = lower value 1.01 | locus YCL029C, strain bik1, stronger effect = lower value 1.01 | locus YCL061C, strain MRC1, stronger effect = lower value 1.02 | locus YCL069W, strain vba3, stronger effect = lower value 1.01 | locus YCR088W, strain abp1, stronger effect = lower value 1.01 | locus YDL005C, strain med2, stronger effect = lower value 1.02 | locus YDL035C, strain GPR1, stronger effect = lower value 0.988 | locus YDL040C, strain nat1, stronger effect = lower value 1.02 | locus YDL074C, strain BRE1, stronger effect = lower value 1 | locus YDL101C, strain DUN1, stronger effect = lower value 1.01 | locus YDL185W, strain tfp1, stronger effect = lower value 1.02 | locus YDL192W, strain arf1, stronger effect = lower value 1.03 | locus YDR001C, strain nth1, stronger effect = lower value 1.01 | locus YDR069C, strain doa4, stronger effect = lower value 0.993 | locus YDR101C, strain arx1, stronger effect = lower value 0.997 | locus YDR137W, strain rgp1, stronger effect = lower value 1.03 | locus YDR159W, strain sac3, stronger effect = lower value 0.995 | locus YDR162C, strain NBP2, stronger effect = lower value 0.998 | locus YDR195W, strain ref2 0.994 | locus YDR297W, strain sur2, stronger effect = lower value 1.04 | locus YDR318W, strain mcm21, stronger effect = lower value 1.02 | locus YDR334W, strain swr1, stronger effect = lower value 1.02 | locus YDR335W, strain msn5, stronger effect = lower value 1.02 | locus YDR363W, strain ESC2, stronger effect = lower value 0.998 | locus YDR388W, stronger effect = lower value 1.01 | locus YDR392W, strain spt3, stronger effect = lower value 1 | locus YDR502C, strain sam2, stronger effect = lower value 1.01 | locus YEL003W, strain gim4, stronger effect = lower value 1.03 | locus YEL037C, strain rad23, stronger effect = lower value 1.02 | locus YEL061C, strain CIN8 (second series), stronger effect = lower value 1.02 | locus YEL061C, strain CIN8, stronger effect = lower value 0.995 | locus YER002W, strain NOP16, stronger effect = lower value 0.994 | locus YER015W, strain faa2, stronger effect = lower value 1.01 | locus YER016W, strain bim1, stronger effect = lower value 1 | locus YER110C, stronger effect = lower value 1.02 | locus YER111C, strain swi4, stronger effect = lower value 1.02 | locus YER155C, strain BEM2 (second series), stronger effect = lower value 1.03 | locus YER155C, strain BEM2, stronger effect = lower value 1.01 | locus YER167W, strain BCK2, stronger effect = lower value 0.989 | locus YFR010W, strain ubp6, stronger effect = lower value 1.01 | locus YGL078C, strain dbp3, stronger effect = lower value 1.02 | locus YGL086W, strain mad1, stronger effect = lower value 1 | locus YGL167C, strain pmr1, stronger effect = lower value 1.01 | locus YGL173C, strain kem1, stronger effect = lower value 1 | locus YGL227W, strain vid30, stronger effect = lower value 1.01 | locus YGL240W, strain doc1, stronger effect = lower value 1.01 | locus YGL248W, strain PDE1, stronger effect = lower value 1.01 | locus YGL253W, strain hxk2, stronger effect = lower value 1.01 | locus YGR078C, strain PAC10, stronger effect = lower value 1 and 0.997 | locus YGR135W, strain pre9, stronger effect = lower value 1.02 | locus YGR252W, strain gcn5, stronger effect = lower value 1.04 | locus YHR013C, strain ard1, stronger effect = lower value 1.06 | locus YHR027C, strain rpn1, stronger effect = lower value 1.01 | locus YHR030C, strain SLT2, stronger effect = lower value 0.985 and 1 | locus YHR079C, strain IRE1 (second series), stronger effect = lower value 1.01 | locus YHR079C, strain IRE1, stronger effect = lower value 1.03 | locus YHR094C, strain hxt1, stronger effect = lower value 1.01 | locus YHR129C, strain ARP1, stronger effect = lower value 1.01 | locus YHR142W, strain chs7, stronger effect = lower value 1.01 | locus YHR200W, strain rpn10, stronger effect = lower value 1.02 | locus YIL066C, strain RNR3, stronger effect = lower value 1.01 | locus YIL073C, strain SPO22, stronger effect = lower value 1.03 | locus YIL125W, strain kgd1, stronger effect = lower value 1.02 | locus YIR030C, strain dcg1, stronger effect = lower value 1.01 | locus YJL092W, strain hpr5, stronger effect = lower value 1.02 | locus YJL095W, strain BCK1 (second series), stronger effect = lower value 1.02 | locus YJL095W, strain BCK1, stronger effect = lower value 1.01 and 0.999 | locus YJL115W, strain asf1, stronger effect = lower value 1.02 | locus YJL129C, strain trk1, stronger effect = lower value 1.03 | locus YJL134W, strain LCB3, stronger effect = lower value 0.995 | locus YJL154C, strain vps35, stronger effect = lower value 1.03 | locus YJL164C, strain tpk1, stronger effect = lower value 1.02 | locus YJL166W, strain qcr8, stronger effect = lower value 1.03 | locus YJL168C, strain set2, stronger effect = lower value 1.01 | locus YJL187C, strain SWE1 (second series), stronger effect = lower value 1 | locus YJL187C, strain SWE1, stronger effect = lower value 1.01 | locus YJR043C, strain POL32, stronger effect = lower value 1
